This passage reports growth results from PubChem BioAssay (NCI).

About 83,000 compounds went through this panel and 20% of them were active in at least one assay; those are over-represented in the sample as a whole.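 Note: values are percent growth. 100 is the growth of untreated cells, values between 100 and 0 indicate rising inhibition; between -100 and 0 indicates cell death.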 Values without a mark were called inactive. The source made the active and inactive calls. Rule for the calls: active = growth percent below 10; inactive = the rest.

Assay in all cases: NCI-60 one-dose screen, 48 h (100 = growth as untreated, 0 = no growth, -100 = all killed)
Holding throughout (conditions): 10 µM unless noted

Assay [1] deals with SK-MEL-2 melanoma.
Assay [2] concerns EKVX NSCLC.
For assay [3], the system named is SN12C renal.
For assay [4], the system named is UO-31 renal.
Assay [5] concerns TK-10 renal.
Assay [6] concerns ACHN renal.
For assay [7], the system named is CAKI-1 renal.
The test system of assay [8] is A498 renal.
The test system of assay [9] is CCRF-CEM leukemia.
The subject of assay [10] is MOLT-4 leukemia.

Consider `Cn1cc(-c2csc(-c3c[nH]c4ccc(F)cc34)n2)c2cccnc21`, for which the growth in assay [1] is 41.2%; in assay [2], 60.4%; in assay [3] it was 64.5%; in assay [4], 77.1%; in assay [5] it was 69.7%; in assay [6], 48.8%. Moreover, the growth is 36.9% in [7], 27% in assay [8], 39.7% in assay [9] and 46.7% in assay [10].

Regarding `COc1cccc(-c2nn(-c3ccccc3)cc2-c2ccnc(NCCNS(=O)(=O)c3ccc(Cl)cc3)c2)c1`, the growth was 13.4% in assay [1]; 32.1% in [2]; 33.9% in [3]; 15.8% in assay [4]; 41.5% in assay [5]; 26.6% in [6]. For the same compound, the growth was 32.2% in assay [7], 45.9% in [8], 15.3% in assay [9] and 1.18% (active) in [10].

For `COc1ccc(NC(=O)c2ccoc2COc2ccccc2)cc1`, the growth is 97.9% in assay [1]; 94.7% in assay [2]; 94% in assay [3]; 81.1% in assay [4]; 109% in [5]; 98.3% in [6]. Further, the growth in assay [7] was 86.2%; in [8], 99.7%; in [9], 87.7%; in assay [10], 95.6%.

`Cc1ccc(/C=C(\C#N)c2cc3ccccc3n2C)cc1`: the growth is 75.7% in [1]; 48.4% in [2]; 39.5% in [3]; 56.8% in [4]; 99.3% in assay [5]; 42.9% in [6]. Also, the growth in [7] was 34.4%; in assay [8], 10.4%; in assay [9] it was 13.9%; in assay [10], 21.6%.

For the compound `Cn1c2c(c3ccc(Cl)cc31)-n1cccc1C2=O`, the growth is 84.6% in assay [1]; 86.4% in [2]; 74.5% in [3]; 57.5% in [4]; 88.2% in [5]; 78.2% in [6]. Further, the growth is 83.2% in [7], 89.6% in assay [8], 85.7% in assay [9] and 64.2% in assay [10].

Regarding `CC(=O)O[C@H]1CC[C@@]2(C)C(=CC[C@@H]3[C@@H]2CC[C@]2(C)C(=O)N(O)C(=O)C[C@@H]32)C1`, the growth is 80.4% in assay [1]; 102% in assay [2]; 97.2% in assay [3]; 97.4% in assay [4]; 101% in assay [5]; 89.3% in [6]. The growth was 64.1% in assay [7], 92.7% in [8], 86% in assay [9] and 79.5% in assay [10].

As to `CCC1C(=O)COC1=O` (stereo not given), the growth is 87% in [1]; 95.5% in assay [2]; 104% in assay [3]; 95.7% in assay [4]; 90.5% in assay [5]; 103% in assay [6]. For the same compound, the growth in assay [7] was 92.4%; in assay [8], 91.4%; in [9] it was 85.4%; in assay [10], 92.9%.

In the case of `CCN1CCN(C(=O)[C@@]2(C)CC[C@]3(C)CC[C@]4(C)C(=CC(=O)[C@@H]5[C@@]6(C)CC[C@H](OCCC#N)C(C)(C)[C@@H]6CC[C@]54C)[C@@H]3C2)CC1`, the growth in assay [1] is 93.5%; in assay [2], 85.7%; in assay [3], 83.1%; in assay [4], 69.8%; in assay [5] it was 93.4%; in [6], 98.3%. Moreover, the growth in assay [7] is 80.2%; in assay [8] it was 101%; in [9], 63.4%; in assay [10], 62.8%.

In the case of `O=C(CCCCCn1c2ccccc2c2c3c(c4c5ccccc5[nH]c4c21)C(=O)N(O)C3=O)N1CCOCC1`, the growth in assay [1] is 72.5%; in assay [2], 77.7%; in assay [3], 57.1%; in [4] it was 29.6%; in assay [5], 70.7%; in assay [6], 29.4%. Besides, the growth was -22.9% (active) in [7], 26.9% in assay [8], 5.19% (active) in [9] and -14.9% (active) in [10].

With `CCCCCCCC(=O)SCC/C=C/[C@@H]1CC(=O)NCc2cccc(n2)CN(Cc2ccc(Cl)cc2)CC(=O)N[C@@H](C(C)C)C(=O)O1`, the growth in [1] was 1.04% (active); in assay [2] it was 32.5%; in assay [3] it was 21.6%; in assay [4], -5.27% (active); in assay [5] it was -6.26% (active); in assay [6], -15.5% (active). In addition, the growth is -7.97% (active) in assay [7], -54% (active) in assay [8], 7.54% (active) in assay [9] and 3.43% (active) in [10].

As for `Fc1ccc(Nc2nc(Nc3ccc(-c4nc5ccccc5[nH]4)cc3)nc(N3CCCC3)n2)cc1`, the growth in assay [1] was 95.2%; in assay [2], 71.9%; in [3] it was 81.2%; in assay [4] it was 68.1%; in assay [5], 151%; in assay [6], 73.1%. Also, the growth is 88% in [7], 75.3% in assay [8], 5.35% (active) in assay [9] and 48.2% in assay [10].

Take `Cn1c(=O)c2c(nc(Br)n2CC(=O)Nc2ccc(F)cc2)n(C)c1=O`: the growth was 99.1% in assay [1]; 102% in [2]; 109% in assay [3]; 80.9% in [4]; 115% in assay [5]; 104% in assay [6]. Further, the growth in assay [7] was 95.9%; in [8], 117%; in [9] it was 90.1%; in assay [10], 91.9%.
